This note sets out measurements from PubChem BioAssay.

Assay [1] in a line: circadian clock period modulators, cell-based, LOPAC library, luminescence reporter (AID 2774).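 Note: values are relative to mean of DMSO wells on each plate.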 Particulars: circadian reporter cells, at 7 µM, actives lie on both sides.
A short description of assay [2]: hESC survival regulators, cell-based (AID 493140).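 Note: cells exposed to compounds for four days before counting.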 The following applies: human embryonic stem cell survival screen; stronger effect = higher value.
In assay [3] the test system is Hepatitis C virus NS3 helicase. Description: HCV NS3 helicase inhibitors, primary screen, biochemical, fluorescence polarization, LOPAC1280 library (AID 687035; in the data active = inhibition above about 37%). The following applies: Purified HCV NS3 helicase, Cy5-dT15 ssDNA binding fluorescence polarization; stronger effect = higher value; concentration not given here. A general note: Polarisation of emitted light reports the rotation of a fluorescent probe.

A short description of assay [4]: Cy5 fluorescence quenching or enhancement artefacts, artefact control for HCV NS3 helicase inhibitor project, biochemical, LOPAC1280 (AID 687037). Particulars: Cy5-DNA-NS3h complex fluorescence interference counterscreen. For orientation: Counterscreens check selectivity or assay interference.
In assay [5] the test system is Aerobactin synthetase IucA (Klebsiella pneumoniae, hypervirulent). Nature of the assay: IucA enzyme inhibition, biochemical, LOPAC library, absorbance readout (AID 1346212).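 Note: 100% = no compound wells and 0% = no enzyme wells.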 The following applies: IucA enzyme assay, absorbance (OD) readout; stronger effect = lower value;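 tested at 8 µM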.
Assay [6] in a line: viability loss in pontine glioma line – cell-based, SU-DIPG-XXV, MIPE5.0, CellTiter-Glo, qHTS, dose response (AID 1347065; cut-off not given, nearly all actives have AC50 up to about 26 µM;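 note: cells exposed to compound for 48 hours before ATP readout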). The following applies: CellTiter-Glo ATP luminescence. Background: ATP-based viability assays read luminescence as a measure of living cells.
The nature of assay [7]: JHH-DIPG-1 glioma cell viability, MIPE5.0 library, CellTiter-Glo luminescence, qHTS (AID 1347067; cut-off not given, nearly all actives have AC50 up to about 26 µM;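 note: cells exposed to compound for 48 hours before readout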). The following applies: JHH-DIPG-1 glioma viability, CellTiter-Glo ATP luminescence.
Assay [8] can be described thus: SU-DIPG-XXV glioma cell viability, MIPE5.0 library, qHTS (AID 1347068; cut-off not given, nearly all actives have IC50 up to about 30 µM;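 for IC50: cells exposed to compound for 48 hours before viability readout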).
Assay [9] can be described thus: sensitizers of A549 cells to miR-34 induction, primary screen, imaging, A549 dox-inducible miR-34, nuclei and caspase counts (AID 1347080;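 active = compounds whose cell count with miR-34 switched on is under 0.7 times the count with it off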). Particulars: A549 miR-34 inducible, Hoechst nuclei count, 48 h.
The nature of assay [10]: inhibitors of Cryptococcus chitosan production, flow cytometry, Cibacron Brilliant Red staining (AID 1347148).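 Note: compound exposure lasted three days at 37 degrees C.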 Particulars: Cryptococcus neoformans chitosan, stronger effect = lower value; at 10 µM unless noted.
A short description of assay [11]: phospholipid biosynthesis inhibitors in animal cells, primary screen, cell-based, LOPAC library, screen 4 (AID 1347384). The following applies: phospholipid biosynthesis inhibition screen, at 10 µM.
Assay [12] is described as follows: viability rescue of complex I mutant cybrids, primary screen, cell-based, galactose medium, ATP luminescence (AID 1645843;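 active = z-score of at least 1.8 in each of two replicates, scored against plate mean and spread of sample wells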;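 note: positive z means more ATP and so rescue of galactose-driven cybrid death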). The following applies: complex I mutant cybrid cells, 72 h, stronger effect = higher value.
Assay [13] can be described thus: growth inhibition of DIPG glioma cells, dose response, cell-based, SU-DIPG-XIII, MIPE4.0, CellTiter-Glo, qHTS (AID 1347061; cut-off not given, nearly all actives have AC50 up to about 37 µM;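 note: cells exposed to compound for 48 hours before readout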). The following applies: SU-DIPG-XIII viability, CellTiter-Glo ATP luminescence.
The nature of assay [14]: growth inhibition of DIPG glioma cells, dose response, cell-based, JHH-DIPG-1, MIPE4.0, CellTiter-Glo, qHTS (AID 1347062; cut-off not given, nearly all actives have AC50 up to about 27 µM;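 for AC50: cells exposed to compound for two days before readout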). The following applies: JHH-DIPG-1 viability, CellTiter-Glo ATP luminescence.
The nature of assay [15]: growth inhibition of DIPG glioma cells, dose response, cell-based, SU-DIPG-IV, MIPE4.0, CellTiter-Glo, qHTS (AID 1347063; cut-off not given, nearly all actives have AC50 up to about 30 µM;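 note: compound exposure lasted 48 hours before the viability readout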). Particulars: SU-DIPG-IV viability, CellTiter-Glo ATP luminescence.
Assay [16] is described as follows: SU-DIPG-VI glioma cell viability, MIPE4.0 library, CellTiter-Glo luminescence, qHTS (AID 1347066; cut-off not given, nearly all actives have AC50 up to about 30 µM;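 note: cells exposed to compound for 48 hours before readout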). The following applies: CellTiter-Glo ATP luminescence.
The nature of assay [17]: growth inhibition of DIPG glioma cells, dose response, cell-based, SU-DIPG-XVII, MIPE5.0, CellTiter-Glo, qHTS (AID 1347060; cut-off not given, nearly all actives have AC50 up to about 26 µM;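 note: cells exposed to compound for 48 hours before viability readout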). Particulars: SU-DIPG-XVII viability, CellTiter-Glo ATP luminescence.
Assay [18] can be described thus: growth inhibition of DIPG glioma cells, dose response, cell-based, SU-DIPG-XIII, MIPE5.0, CellTiter-Glo, qHTS (AID 1347064; cut-off not given, nearly all actives have AC50 up to about 23 µM;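 note: cells exposed to compound for 48 hours before the viability read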). Particulars: SU-DIPG-XIII viability, CellTiter-Glo ATP luminescence.
Where [19] appears, read: measured here: relative caspase fold change +Dox/-Dox.
[20] abbreviates: measured here: total cells with miR-34 induction, stronger effect = lower value.
[21] abbreviates: measured here: total cells without miR-34 induction.

Several values for one entry are separate records, joined by “and”; a condition that tells them apart may be missing. Identical values can stand only once. Records with an inconclusive call do not appear. Activity calls are given as the source filed them. Unless noted, the rule behind the calls is not given here.

As for `CC(=O)c1c(O)c(C)c(O)c(Cc2c(O)c3c(c(C(=O)/C=C/c4ccccc4)c2O)OC(C)(C)C=C3)c1O`, the period change in assay [1] was 0.065 h (inactive). Further, in assay [2], the survival was 142 (inactive). Besides, the inhibition (in general, the relative decrease from the control value, in per cent) in [3] was -3% (inactive). The fluorescence ratio (interference) in [4] is 0.9 (inactive). The remaining activity (as a rule, the signal under treatment as a percentage of the control signal) in assay [5] was 100% (inactive). Further, the AC50 (commonly the concentration at which the activity in the assay is half-maximal) is 20900 nM (active) in assay [6] and 23500 nM (active) in [7]. Moreover, in [8], the compound was called inactive. Moreover, the fold change in assay [9] (stronger effect = lower value) was 0.991 (inactive) and 1.02 (inactive); in assay [9] (setting [19]), 1.01 and 0.826. For the same compound, the cell count in [9] (setting [20]) is 1480 and 1570; in assay [9] (setting [21]), 1490 and 1540. In assay [10], the fold fluorescence is 4.65 [at 96.8 µM] (inactive). Moreover, in assay [11], the compound was called active. Further, in [12], the z-score was -1.27 (inactive).

For the compound `Cc1nc(-c2ccc(-c3ccc(C(=O)N4CCc5cc6c(cc54)C4(CCN(C)CC4)CO6)cc3)c(C)c2)no1`, the period change in [1] was 0.165 h (inactive). In addition, the remaining activity in assay [5] was 96.4% (inactive). In addition, the result in [13], in assay [14], in assay [15] and in assay [16] was inactive.

In the case of `NC(=O)c1cc(N2CC2)c([N+](=O)[O-])cc1[N+](=O)[O-]`, the period change in assay [1] is -0.165 h (inactive). For the same compound, in assay [3], the inhibition is -2% (inactive). Further, the fluorescence ratio (interference) in [4] was 1 (inactive). For the same compound, the remaining activity in [5] is 112% (inactive). Also, the fold change in assay [9] (stronger effect = lower value) was 1.03 (inactive); in [9] (setting [19]), 1.9. The results for the cell count in assay [9] (setting [20]) and in [9] (setting [21]) were 4350 and 4220, respectively. The compound was classed as inactive in [11]. Besides, the z-score in assay [12] is 0.09 (inactive).

Regarding `C/C=C(/C)C(=O)O[C@H]1C(C)=C2[C@H]([C@@H]1OC(=O)CCCCCCC)[C@@](C)(OC(C)=O)C[C@H](OC(=O)CCC)[C@@]1(O)[C@H]2OC(=O)[C@@]1(C)O`, in assay [1], the period change was 9.62 h (inactive). Also, the inhibition in [3] was -3% (inactive). Besides, the fluorescence ratio (interference) in [4] is 1 (inactive). Moreover, the remaining activity in [5] is 86.6% (inactive). Also, the AC50 in assay [17] was 52.5 nM (active); in assay [13], 590 nM (active); in [14], 46.9 nM (active); in assay [15], 7.43 nM (active); in [18] it was 295 nM (active); in [6], 23.5 nM (active). In assay [16], the AC50 is 105 nM (active). In addition, in assay [8], the half-maximal inhibitory concentration (IC50) (commonly the concentration at which inhibition is half-maximal) is 1320 nM (active). In addition, the fold change was 1.93 (inactive) and 1.56 (inactive) in assay [9] (stronger effect = lower value); 0.132 and 0.916 in assay [9] (setting [19]). Further, the cell count in assay [9] (setting [20]) was 662 and 522; in assay [9] (setting [21]) it was 343 and 336. Moreover, the fold fluorescence in assay [10] was 5.31 [at 76.8 µM] (inactive). The result in assay [11] was inactive. The z-score in [12] was -1.38 (inactive).

With `CN1CC[C@@]2(C)c3cc(O)ccc3N(C)C12` (stereo partly specified), the period change in [1] is -0.055 h (inactive). In addition, the survival in assay [2] was 4.58 (inactive). The inhibition in [3] is 1% (inactive). Moreover, the fluorescence ratio (interference) in [4] was 1 (inactive). Further, the remaining activity in assay [5] was 92.9% (inactive). For the same compound, the fold change in assay [9] (stronger effect = lower value) was 1.09 (inactive); in assay [9] (setting [19]), 1.19. Also, the values for the cell count in [9] (setting [20]) and in [9] (setting [21]) were 8970 and 8270, respectively. In [11], the result was inactive. In addition, the z-score in [12] is -1.04 (inactive).
